Sampled rows, rich in hits. Any-hit rate of the full collection: about 5.8%.
Luciferase inh – blocks Photinus pyralis firefly luciferase activity; P08659; purified firefly luciferase, luminescence, 8 min; Potency, µM (doses to about 57.1 µM), for inactives: top-dose activity change, negative = inhibition, hits mostly inhibitors; actives 2.2% (n = 72,000); AID 411; further: on the % scale 0 is the no-effect control and ±100 the full control effect; nearly all actives have a fitted effect of over 40% in size
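Substrate buffer containing 10 uM ATP (pH 7.2 imidazole, Mg2+, KCl, detergent, BSA) is dispensed, compound pinned in, then luciferase/luciferin detector mix added. After 8 min at ambient temperature, light output is measured.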
Bst PK mod – pyruvate kinase (B. stearothermophilus) modulation; purified pyruvate kinase, luminescence ATP production; ribose 5-phosphate activator present at AC10; Potency, µM; actives 1.2% (n = 51,000); AID 361; in the data active means potency below about 11 µM; inconclusive means mostly about 12 µM to 25 µM;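 the screen sought inhibitors and activators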;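 further: scaled between full activation by ribose 5 phosphate and full inhibition by luteolin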
GBA mod – alters purified human glucocerebrosidase activity; purified enzyme, resorufin glucoside fluorescence (screen aimed at inhibitors), 20 min; actives 1.1% (n = 48,000); Potency, µM; P04062; in the data active means potency below about 15 µM; inconclusive means mostly about 16 µM to 33 µM;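 further: the screen sought inhibitors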
Target sequence (P04062 whole entry, looked up): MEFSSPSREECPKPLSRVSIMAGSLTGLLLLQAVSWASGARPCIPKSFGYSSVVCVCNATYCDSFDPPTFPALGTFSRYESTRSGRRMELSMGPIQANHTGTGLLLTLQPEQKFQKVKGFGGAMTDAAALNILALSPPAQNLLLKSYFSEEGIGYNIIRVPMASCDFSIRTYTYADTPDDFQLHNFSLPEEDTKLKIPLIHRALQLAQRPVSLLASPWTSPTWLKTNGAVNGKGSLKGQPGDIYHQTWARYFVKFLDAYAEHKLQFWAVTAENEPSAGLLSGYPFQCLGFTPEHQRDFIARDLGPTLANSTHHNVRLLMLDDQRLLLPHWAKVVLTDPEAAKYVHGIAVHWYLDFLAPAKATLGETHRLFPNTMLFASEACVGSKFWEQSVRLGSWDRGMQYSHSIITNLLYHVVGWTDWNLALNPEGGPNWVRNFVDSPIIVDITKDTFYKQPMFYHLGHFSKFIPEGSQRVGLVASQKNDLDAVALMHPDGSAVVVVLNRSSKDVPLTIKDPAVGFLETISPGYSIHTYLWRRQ
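Normal human glucocerebrosidase (0.2 nM final) was assayed with resorufin β-D-glucopyranoside (30 uM final) in 50mM citric acid/KH2PO4, 10mM sodium taurocholate, 0.01% tween-20, pH 5.9. Compounds were titrated; fluorescence (Ex 548, Em 600) read after 20 min at RT.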
HEK293 cAMP ctrl – parental HEK293 cAMP activation (counter-screen); parental HEK293 CNG cAMP sensor, membrane potential fluorescence; Potency, µM (highest dose often 57.1 µM), inactives show top-dose activation, most hits filed as activators; actives 2.5% (n = 73,000); further: % of control where 0% means no effect; nearly all actives have a fitted effect of over 55% in size
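Counterscreen for endogenous-receptor signalling: CNG-channel HEK 293 cells report cAMP rise by membrane depolarization. After 60 min dye equilibration with 100 uM RO 20-1724, compounds incubated 30 min before bottom-read fluorescence at 590 nm.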
TSHR agonist – TSH receptor (human) agonism | HEK293-CNG-TSHR cells (CNG channel as cAMP sensor), membrane potential dye, cAMP | Potency, µM (titrated, usually from 57.1 µM), for the others: top-dose activation, usual class: activators | actives 0.48% (n = 73,000) | AID 926; active means well fitted activation curve with a large enough effect in the main read-out, with a control signal flat, not every such curve was filed as active; inconclusive means small, poorly fitted or top-dose-only effect, or a change in a side signal; inactive means no such curve, though single readings can be large or run the other way; % of control where 0% means no effect;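 further: the control signal comes from parental cells without the receptor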
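cAMP rise detected as CNG-channel membrane depolarization by fluorescent dye (emission 590 nm), 30 min after compound, following 60 min dye loading containing 100 uM RO 20-1724 at room temperature. Cells: TSHR/CNG HEK 293, with parental CNG HEK 293 as control.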
An asterisk follows results filed as active; i = inactive; ? = inconclusive; · = no result shown; ! = repeats disagree; [ ] = remark or other dose. Unless noted, the call rests on the fitted dose curve; in most records, active means well fitted curve in the direction sought with a large enough effect; inconclusive means small, poorly fitted or top-dose-only effect, or another doubt; inactive means no such curve, though single readings can be large; an effect the other way counts as inactive or inconclusive. Potency means the concentration at half of the fitted maximal effect.

SMILES | Luciferase inh | Bst PK mod | GBA mod | HEK293 cAMP ctrl | TSHR agonist
CCCCCSc1nc2c(cnn2-c2ccccc2)c(=O)[nH]1 | 1.0% | >57 | 13.3* | 3.2% | 3.2%
CCn1c(=O)c(=O)[nH]c2cc(C(=O)Nc3ccc(S(=O)(=O)N4CCCC4)cc3)ccc21 | 0.0% | >57 | 5.15* | 59.9% | -0.5%[11.4 µM]
NS(=O)(=O)c1cc2c(cc1Cl)=NC(CCC(=O)O)=NS=2(=O)O | 2.6%[11.4 µM] | · | · | -3.9%[11.4 µM] | 0.5%[11.4 µM]
COc1ccc(-c2cc(C(F)F)n3ncc(C(=O)N4CCN5CCCC5C4)c3n2)cc1 (stereo not given) | 4.2% | >57 | · | 15.8µM* | ?
CCCCOCCOCCOCc1cc2c(cc1CCC)OCO2 | · | · | · | 31.6µM* | ?
COc1ccc(Cc2nnc3n2N=C(c2cc4ccccc4o2)CS3)cc1OC | 0.6% | >57 | >76.9 | 25.1µM* | ?
O=C(Nc1nc(-c2ccccc2)cs1)c1cccs1 | 12.6µM* | · | · | ? | ?
CCSc1nnc(-c2cccs2)o1 | 0.4% | >57 | >76.9 | 10.1% | -1.3%
COCCn1c(=O)c(-c2ccccc2)nc2cnc(N3CCN(C)CC3)nc21 | 1.7%[11.4 µM] | · | · | 10.7%[0.457 µM] | 3.6%
CC(Sc1ccc2c(c1)OCCO2)C(=O)Nc1ccc2c(c1)OCO2 (stereo not given) | 1.2% | >57 | 15* | ? | ?
CN(C(=O)c1ccccc1C(=O)O)C1CC(C)(C)NC(C)(C)C1 | 1.9% | · | · | 6.5% | -0.7%
CC(=O)c1cccc(NC(=O)c2cc(-c3ccc(F)cc3)on2)c1 | -6.4% | >57 | >76.9 | 1.9% | 11.0%
Cc1ccc(C)n1-n1c(C)nc2sc(-c3ccccc3)cc2c1=O | -24.8% | · | · | 3.16µM* | ?
Cc1ccccc1NC(=O)CSc1nc(Nc2ccccc2)nc(N2CCOCC2)n1 | -0.3% | >57 | >76.9 | ? | ?
O=c1oc2ccccc2n1CSc1nc2ccccc2s1 | -4.0% | >57 | >76.9 | 25.1µM* | ?
CC(C)c1cc(C(=O)Nc2cccc(Cl)c2)no1 | 12.6µM* | i | >76.9 | 10.7% | -3.9%
O=C(C[C@@H](C(=O)O)N1CCOCC1)c1ccccc1 | -0.5%[11.4 µM] | · | · | -1.6%[11.4 µM] | -6.1%[11.4 µM]
CCOc1ccc(C(=O)Nc2cc(C)on2)cc1 | 10µM* | · | · | 8.4% | 4.2%
CC1=CC(=C2C(=O)c3ccccc3C2=O)C=C(C)O1 | -6.0% | >57 | >76.9 | -3.7% | -14.8%
O=C(O)CCCc1ccc2ccc3ccccc3c2c1 | 0.7%[11.4 µM] | · | · | 11.9%[11.4 µM] | 3.4%[11.4 µM]
CCOC(=O)CSc1nc2ccccc2c(=O)n1CC1CCCO1 (stereo not given) | 1.6% | >57 | >76.9 | 15.8µM* | ?
Cc1ccc(C)n1-n1cnc2sc(-c3ccccc3)cc2c1=O | -2.0% | >57 | >76.9 | 15.7% | ·
COc1ccccc1N/C(N)=N/c1nc(CSc2ccc(C)cc2)cc(=O)[nH]1 | 3.5% | >57 | · | 28.6% | 17.0%
Cc1cccc(N(CC(=O)NC2CCCCC2)C(=O)c2c(C)noc2C)c1 | 4.4% | >57 | >76.9 | 15.8µM* | ?
COc1ccc(-c2cc(C(F)F)n3ncc(C(=O)NCC4CCCO4)c3n2)cc1 (stereo not given) | 0.3% | · | · | 7.94µM* | ?
SMILES | Luciferase inh | Bst PK mod | GBA mod | HEK293 cAMP ctrl | TSHR agonist
c1ccc(CC2=NCCN2)cc1 | -0.6%[25.5 µM] | · | · | ? | ?
CN1CCN(C(=O)CSc2nc(-c3cccs3)cc(-c3cccs3)c2C#N)CC1 | 2.0% | i | 12.4* | 10.8% | 8.7%
CC(/C(O)=C(\C#N)c1nc2ccccc2n1C)N1C(=O)c2ccccc2C1=O (stereo not given) | -0.5% | >57 | >76.9 | -1.8% | 1.0%
O=C1[C@H]2[C@H]3[C@H](O)[C@H](O)C/C(=N/OCc4ccccc4)[C@@H]3CC[C@@H]2C(=O)N1Cc1ccccc1 | 2.0%[11.4 µM] | · | · | 1.7%[11.4 µM] | -6.1%[11.4 µM]
Fc1ccc(C(c2nnnn2C2CCCC2)N2CCN(Cc3ccncc3)CC2)cc1 (stereo not given) | 0.9% | >57 | >76.9 | 14.1% | -51.4%
Cc1cc(NC(=O)c2ccc(Cl)cc2)no1 | ? | · | >76.9 | ? | ?
COc1ncc2nc(-c3cc(F)cc(F)c3)c(=O)n(-c3ccccc3)c2n1 | -1.5%[11.4 µM] | · | · | 0.0% | -7.8%
CCn1c(SCC#N)nc2c(c1=O)C1(CCCC1)Cc1ccccc1-2 | 0.7% | >57 | >76.9 | 25.1µM* | ?
COC(=O)c1c(NC(=O)CN2CCN(Cc3ccc4c(c3)OCO4)CC2)sc(C)c1C | 2.0% | >57 | · | 1.58µM* | ?
CCOC(=O)C1=C(c2ccccc2)NC(SCC(=O)Nc2ccc(C)cc2)=C(C#N)C1c1ccco1 (stereo not given) | 3.3% | >57 | 11.9* | 5.3% | ·
C=CCNC(=O)c1ccc(Cl)cc1Cl | 0.3% | 7.33* | >76.9 | 2.9% | 4.5%
Cc1c(C(=O)O)cnc2cc(-c3ccc(Cl)cc3)nn12 | 12.6µM* | · | · | -2.6% | -8.4%
CCCCOCCCNC(=O)c1ccc2c(c1)OCO2 | 2.3% | · | · | 27.5%[11.4 µM] | 14.9%[11.4 µM]
Cn1cc(S(=O)(=O)N2CCc3ccccc3C2)c(=O)n(C)c1=O | -0.1% | · | · | 7.2% | -6.9%
Cc1cccc(OCC(=O)Nc2ccccc2N2CCN(C(=O)C(C)C)CC2)c1C | 1.7% | >57 | >76.9 | 1.58µM* | ?
Cc1nn(C(=O)c2ccc3c(c2)OCO3)c(N)c1-c1ccccc1 | 2µM* | · | · | -2.1% | -3.1%[11.4 µM]
Cc1sc2ncnc(SCC#N)c2c1C | 2.5% | >57 | >76.9 | 5.0% | -1.2%
Nc1c2c(nc3ccccc13)CCC[C@H]2O | 2.2% | · | · | -17.8% | ·
Cc1cc(C)nc(NC(=NCCc2c[nH]c3ccccc23)NC(=O)c2ccco2)n1 | -0.2% | >57 | · | 21.1% | 5.01µM*
Cc1cccc(Nc2nc(-c3ccccn3)cs2)n1 | -0.4% | >57 | i | -0.7% | -9.5%
CC[C@H](NC(=O)c1c(C)c(-c2ccccc2)nc2ccccc12)c1ccccc1 | 2.5% | · | · | 15.8µM* | ?
O=C(c1ccc2c(c1)OCCO2)C1CCN(S(=O)(=O)c2ccc(F)cc2)CC1 | 0.0% | 10* | >76.9 | 17.3% | 13.4%
Brc1ccc(-c2cnc(-c3cccs3)o2)cc1 | ? | 1.31* | >76.9 | ? | ?
COc1ccccc1-c1ccc2ncnc(Nc3ccccc3)c2c1 | -0.1%[2.29 µM] | · | · | 15.8µM* | ?
O=C(CSc1nc2ccccc2c(=O)n1-c1ccc(Cl)cc1)c1ccco1 | 4.0% | >57 | >76.9 | 25.1µM* | ?
SMILES | Luciferase inh | Bst PK mod | GBA mod | HEK293 cAMP ctrl | TSHR agonist
Cc1ccc(-n2nnnc2SCC(=O)c2cc(C)n(-c3cc(C)on3)c2C)c(C)c1 | -1.0% | >57 | >76.9 | 25.1% | 23.2%[11.4 µM]
CCNc1ncc2nc(-c3cc(F)cc(F)c3)c(=O)n(CCC#N)c2n1 | -2.0%[11.4 µM] | · | · | 7.4% | -1.8%
C=CCn1cnc2c(c1=O)c1nc3ccccc3nc1n2/N=C/c1cccc(OC)c1 | 0.9% | · | i | -8.9% | -7.9%
Cc1ccccc1C(=O)Nc1ccccc1 | -19.0% | · | · | 7.0% | 9.3%
CN(C)c1ncc2nc(CCc3ccccc3)c(=O)n(Cc3ccc(F)cc3)c2n1 | 0.8%[11.4 µM] | · | · | ? | ?
C=C[C@H]1CN2CC[C@@H]1C[C@H]2[C@@H](O)c1ccnc2ccc(OC)cc12 | 0.3%[25.5 µM] | · | · | · | ·

Screening results deposited in PubChem by National Center for Advancing Translational Sciences (NCATS).
